Compound activity deposited in PubChem by National Center for Advancing Translational Sciences (NCATS).
Hits are enriched below; roughly 7.5% of the tested compounds scored in any of these assays.
KinaseGlo FLuc: counter-screen: inhibitors of Kinase-Glo firefly luciferase; Q27757; Kinase-Glo luciferase, ATP luminescence, 8 min; Potency, µM (titrated, usually from 38.3 µM), inactives show top-dose activity change, negative = inhibition, hits mostly inhibitors; 200,000 tested, 0.28% active; AID 1379; note: % is set by controls: 0 for no effect and ±100 for the full control effect; nearly all actives have a fitted effect of over 60% in size
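Recombinant Kinase-Glo luciferase, 10 uM ATP (linear range), luciferin; imidazole pH 7.2 / KCl / MgCl2 / Tween / BSA buffer; 8 min RT; luminescence.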
Rab9 prom act: activates the Rab9 promoter; Huh7 Rab9 promoter-luciferase reporter, luminescence, 24 h; AID 485297; 320,000 tested, 2.8% active; Potency, µM (series often up to 9.22 µM), without a hit: at the highest dose activation, negative = inhibition, hits mostly activators; note: % of control where 0% means no effect; nearly all actives have a fitted effect of over 60% in size
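Using Huh7 cells stably transfected with Rab9 promoter–luciferase, compounds were incubated 24 h at 37 °C, 5% CO2; luciferase luminescence was read 10 min after reagent addition.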
FLuc modulator: inhibits or activates purified firefly luciferase, miR-21 counter-screen. P08659. AID 588342. Potency, µM (doses to about 57.5 µM), without a hit: top-dose activity change, negative = inhibition, most hits filed as inhibitors. 360,000 tested, 6.9% active. purified FLuc, Km substrates, luminescence inhibition;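 note: plate controls were vehicle for no effect and reference inhibitor for full effect; nearly all actives have a fitted effect of over 55% in size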
Target sequence (P08659 whole entry, looked up): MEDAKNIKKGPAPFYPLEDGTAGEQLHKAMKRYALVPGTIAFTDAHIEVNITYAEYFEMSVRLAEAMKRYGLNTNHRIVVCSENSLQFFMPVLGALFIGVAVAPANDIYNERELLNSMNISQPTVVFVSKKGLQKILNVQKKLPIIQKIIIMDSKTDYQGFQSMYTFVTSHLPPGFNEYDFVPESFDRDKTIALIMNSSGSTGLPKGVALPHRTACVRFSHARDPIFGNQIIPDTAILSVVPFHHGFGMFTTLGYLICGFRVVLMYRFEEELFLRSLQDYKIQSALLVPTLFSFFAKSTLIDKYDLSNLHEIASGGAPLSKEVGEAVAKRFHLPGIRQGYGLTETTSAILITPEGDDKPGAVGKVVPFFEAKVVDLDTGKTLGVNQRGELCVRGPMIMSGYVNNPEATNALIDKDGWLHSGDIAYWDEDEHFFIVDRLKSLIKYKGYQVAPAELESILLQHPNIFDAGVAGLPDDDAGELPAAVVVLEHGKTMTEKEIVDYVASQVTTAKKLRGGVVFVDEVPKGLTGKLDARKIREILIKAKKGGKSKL
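Biochemical qHTS of compounds, final roughly 60 µM downward over six points, against 10 nM purified firefly luciferase using Km concentrations of substrates (10 uM D-luciferin, 10 uM ATP) in Tris acetate pH 7.5 buffer; luminescence output.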
ELG1 genotox: inducers of genotoxicity in HEK293T ELG1-luciferase cells | HEK293T ELG1-luciferase reporter, luminescence, 16 h | Potency, µM (series often up to 46 µM), without a hit: top-dose activity change, positive = activation, usual class: activators | 330,000 tested, 1.3% active; note: % of control where 0% means no effect; nearly all actives have a fitted effect of over 60% in size
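ELG1-luciferase HEK293T cells, 2,000/well; compound pinned in; 16 hr, 37 °C, 5% CO2; ONE-Glo, 30 min RT; luminescence on CCD imager.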
SMN2 splice enh: SMN2 splice variant enhancement; 210,000 tested, 2.8% active; Potency, µM (titrated, usually from 46.1 µM), inactives show at the top dose activity change, positive = activation, actives largely listed as activators; HEK293 SMN2-luciferase splicing reporter, luminescence, 30-36 h; note: % of control where 0% means no effect; nearly all actives have a fitted effect of over 55% in size
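qHTS luciferase splicing reporter: luminescence rises when SMN2 exon 7 is included in transfected HEK293 cells. Compound exposure lasted 30-36 h at 37C, with 4.5 mM final sodium butyrate as control, followed by a ONE-Glo read.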
NPC1 promoter act: NPC1 promoter activation; 320,000 tested, 2.4% active; Huh7 NPC1 promoter luciferase reporter, 24 h; Potency, µM (titrated, usually from 9.22 µM), for the others: at the top dose activation, hits mostly activators; AID 485313; note: % of control where 0% means no effect; nearly all actives have a fitted effect of over 60% in size
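Readout is luciferase luminescence, reflecting NPC1 promoter activation in stably transfected Huh7 cells after 24 h compound exposure at 37 °C in reduced-serum medium with 10% FBS.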
* = called active by the depositor; u = inconclusive; x = no result shown; [ ] = remark or other dose. Calls come from the whole dose curve; as a rule, active = well fitted curve in the direction sought with a large enough effect; inconclusive = small, poorly fitted or top-dose-only effect, or another doubt; inactive = no such curve, though single readings can be large; an effect the other way counts as inactive or inconclusive. Potency is the fitted concentration of half-maximal effect.

SMILES | KinaseGlo FLuc | Rab9 prom act | FLuc modulator | ELG1 genotox | SMN2 splice enh | NPC1 promoter act
Cc1ccnc(SCc2cn3c(C)cc(C)nc3n2)n1 | 2% | -2% | 0% | 6% | 23% | -2%
Cc1ccccc1CC(=O)N1CCCC(CNC(=O)c2ccc(F)cc2)C1 (centres undefined) | x | -1% | 0% | 0% | x | 8%
O=C1c2sc3nc4ccccc4n3c2C(=O)N1c1ccccc1Cl | 0% | 14% | u | 1% | u | -3%
Nc1c(C(=O)N2CCCCC2)sc2nc3c(cc12)CCCC3 | x | 2.8µM* | 6.7µM* | 6.5µM* | x | 2.5µM*
C/C(=N/NC(=O)c1cc(C2CC2)[nH]n1)c1cccs1 | u | 0.28µM* | 1.5µM* | u | 2.5µM* | 0.35µM*
CCOc1cc(Br)ccc1S(=O)(=O)N1CCC(C(N)=O)CC1 | 1% | -4% | -4% | 0% | -10% | -2%
CN(C)S(=O)(=O)c1cc(NC(=O)C2=COCCO2)ccc1Cl | x | 1% | u | 3% | x | -4%
CCCCCCn1c(/C=C/c2ccccc2)nc2ccccc21 | x | x | 3µM* | x | -82% | x
COc1cc(/C=N/Nc2nc3ccccc3[nH]2)cc(OC)c1O | x | 21% | 4.8µM* | 14% | x | 14%
CCCCNC(=O)c1nnn(-c2ccccc2)c1N | 0% | u | u | u | 13µM* | u
CCn1c(C(=O)O)c(CC(=O)Nc2ccc(Br)cc2C)c2ccccc21 | x | 2% | 7% | 0% | x | -3%
Cc1occc1C(=O)N/N=C/c1ccc(Br)s1 | -28% | 2.8µM* | 15µM* | u | x | u
CCCn1c2ccc(C)cc2c2n[nH]c(=S)nc21 | x | -2% | -1% | -2% | x | -2%
Nc1cc(-c2ccccc2)nn1S(=O)(=O)c1ccc(Br)cc1 | -1% | 6% | 0% | 0% | -35% | 1%
Cn1c(=NC(=O)CCl)sc2ccccc21 | -3% | -51% | -14% | u | -80% | -46%
COc1ccc(CCNC(=O)c2cccc(-n3cnc4cccnc43)c2C)cc1OC | x | x | -6% | x | x | x
CC[C@]1(C(=O)OC)[C@H]2C(=O)N(Cc3ccccc3)C(=O)[C@H]2[C@H]2CN(C)C(=NCc3ccccc3)N21 | x | x | x | 6% | x | x
Cc1ccc(-c2cc(C(=O)NCCCN3CCOCC3)c3ccccc3n2)cc1C | x | 1% | 12µM* | -4% | x | 5%
Cc1ccc(C)c(C(=O)COC(=O)c2ccccc2N2C(=O)C3C4CCC(C4)C3C2=O)c1 (centres undefined) | 0% | 6% | 7.6µM* | -6% | -7% | 14%
Brc1ccc(N/N=C(/N=Nc2nn[nH]n2)c2ccccc2)cc1 | u | -41% | 19µM* | -2% | -117% | -31%
O=C(CN1C(=O)CCC1=O)Nc1nc(-c2nc3ccccc3s2)cs1 | 0% | 2.8µM* | 11µM* | u | 13µM* | u
Cc1c(CC(=O)O)c(=O)oc2cc(OCc3ccc(F)cc3F)ccc12 | x | -2% | 17µM* | 3% | x | 1%
CCCCN(C)C(=O)c1ccc2c(c1)NC(=O)C(CC(C)C)N2 (centres undefined) | x | x | 1% | x | x | x
c1ncc(CC2CCNCC2)[nH]1 | 2% | x | x | x | 0% | x
N#Cc1c(NC(=O)c2ccccc2)sc2c1CCC2 | -6% | 0.63µM* | 2.7µM* | 2.9µM* | 2.2µM* | u
SMILES | KinaseGlo FLuc | Rab9 prom act | FLuc modulator | ELG1 genotox | SMN2 splice enh | NPC1 promoter act
Cc1cc(C)c2c(N)c(C(=O)c3ccccc3)sc2n1 | x | -3% | u | -1% | x | -2%
COc1ccc(N(C)C(=O)c2cn(C)c(=O)c3cc(OC)c(OC)cc23)cc1 | x | -2% | 1% | -2% | -10% | -6%
O=C(Nc1nc2ccccc2c(=O)s1)c1ccc(F)cc1Cl | x | 0% | 3.8µM* | 0% | x | 8%
O=C(c1ccccc1Br)N(Cc1ccccc1)c1ccccc1 | x | 8% | -1% | 6% | x | 1%
Cc1c(C(C)NC(=O)c2cc(COc3cccc4cnccc34)on2)cnn1C (centres undefined) | x | -24% | -9% | -9%[9.26 µM] | x | -19%
O=C(Nc1ccc2c(c1)nc1n2CCSC1)c1ccco1 | 10µM* | 0.45µM* | 2.7µM* | u | -14% | 0.32µM*
COC(=O)c1sc(-c2ccc(C(C)(C)C)cc2)cc1NC(=O)CSCC(=O)O | x | -2% | 3.4µM* | 9% | x | 4%
COc1ccc2[nH]c(C(=O)O)c(CCNC(=O)/C=C/c3ccc(O)c(OC)c3)c2c1 | x | 3% | u | 1% | x | -4%
Cn1c(C(=O)N2CCCC(C(=O)O)C2)cc2sccc21 (centres undefined) | 0% | 0% | 3% | 1% | -12% | -1%
CCn1c(=O)c(=O)n(CC)c2cc(N3CCCCC3)c(NC(=O)c3ccccc3OC)cc21 | x | x | -1% | x | -4% | x
O=[N+]([O-])c1ccc(N=Nc2ccc(O)cc2O)cc1 | u | 13% | 6µM* | 10% | -16% | 1%
CSc1ccccc1OCc1cc(C(=O)NC(C)Cc2cccc(C)n2)no1 (centres undefined) | x | u | 19µM* | -10% | x | u
O=C(c1ccco1)N(CCCN1CCOCC1)c1nc(-c2ccc(F)cc2)cs1 | -6% | 1% | -14% | -7% | -26% | -3%
N=c1nc(N)nc2n1NC(c1ccc(F)cc1)=CS2 | 0% | -2% | 15µM* | 16% | 20% | -1%
NC(N)=Nc1nc2cc([N+](=O)[O-])ccc2o1 | -3% | 9% | u | 10% | x | -1%
Cc1sc(C(=O)Nc2ccc3ccccc3c2)cc1CC(=O)O | -2% | u | 9.5µM* | 15% | u | u
Cc1ccccc1-c1cc2nc(C)c(C)c(=O)n2[nH]1 | x | u | 19µM* | u | x | u
O=C(/C=C/c1cccs1)c1ccc(NC(=O)c2ccccc2F)cc1 | -1% | 20% | 3µM* | 22% | 4% | 12%
Cc1ccc(C)c(NC(=S)N/N=C2/CCCCc3ccccc32)c1 | -2% | -3% | 2% | -9% | -38% | 0%
CC(C)(C)c1ccc(S(=O)(=O)NCC(=O)N2CCCC2)cc1 | x | -6% | -3% | -9% | x | -4%
CCOc1ccc2nc(NC(=O)CN3CCN(CC)CC3)sc2c1 | x | 0% | -18% | 3% | x | 4%
COc1ccccc1C(=O)NCc1ccc2c(c1)CCN2C(=O)c1cccc(C)c1 | x | x | -7% | x | x | x
COc1ccc(-c2nc(SCC(=O)c3ccc(Br)cc3)n[nH]2)cc1 | x | x | 1% | x | -13% | x
O=C(N/N=C/c1cccc2ccccc12)c1cccc(F)c1 | x | 28% | 21µM* | 24% | x | 26%
